About 5,000 (1.2%) of roughly 410,000 compounds were called active. About 13% were inconclusive and are not listed. The sample holds actives, similar compounds and a random draw of the others, so the mix is not that of the screen. The call rests on the fitted dose curve; in most records, active means well fitted inhibition curve with a large enough effect; inconclusive means small, poorly fitted or top-dose-only effect; inactive means no such curve, though single readings can be large or run the other way.
Assay: qHTS for Inhibitors of TGF-b; further: nearly all actives have a fitted effect of over 65% in size
Settings: HepG2 CAGA-GFP TGF-b/SMAD3 reporter, GFP fluorescence, 18 h, TGF-beta stimulated, 500 pg/mL final; series mostly up to 46.1 µM
Description: TGF-b is a main component in the TGF-b signaling pathway which plays diverse roles in cellular and development pathways. TGF-b is the mediated by the transcription factors Smads. Although the Smad-dependent pathway is the primary canonical TGF-b signaling node, TGF-b1 can also activate alternative signaling pathways, including those involving MAPK (ERK, JNK and p38). This interaction may mediate or enhance Smad-dependent responses, or can exert Smad-independent effects. The complexity of this signaling cascade allows the TGF-b superfamily to perform unique, overlapping or redundant functions. We believe that targeting the TGF-beta pathway at the Smad-transcription factor level may eliminate the consequences of disrupting the entire pathway and offer specificity without affecting other signaling pathways. Smad3 is the primary transducer of TGF-b's signals and Smad3 regulates many functions attributed to TGF-b signaling. We hypothesize that Smad3 inhibitors will selectively eliminate Smad3-specific TGF-beta signals without undesired off-target effects. We aim to identify Smad3-small molecule antagonists using a quantitative high throughput screening (qHTS) approach.
A high-throughput assay was developed to screen the NIH Molecular Libraries Small Molecule Repository (MLSMR). This is a cell based assay, where TGF-b is tagged with GFP. A counterscreen is run that looks at cytotoxicity (please see summary AID).
MH087449NIH Chemical Genomics Center [NCGC]
NIH Molecular Libraries Probe Centers Network [MLPCN]
Assay Submitter (PI): Sushil Rane, National Institute of […]
Suspensions of trypsinized HEPG2 CAGA-GFP cells were dispensed into white, tissue culture-treated, solid 1536-well plates at 5uL/well (1000 cells/well final concentration) in DMEM medium supplemented with 1% FBS. Plates were incubated at 37 degrees C for 2 hours, after which 23 nL of compounds or DMSO were delivered to each well using a pin tool. One uL of recombinant TGF-beta in DMEM (1% FBS) was then dispensed (500 pg/mL final concentration), and plates were incubated at 37 degrees C for 18 hours. The plates were measured on an Acumen eX3 Explorer plate reader for GFP fluorescence (ex488/em500-530). GFP values were calculated by determining the mean GFP fluorescence of individual cells, and compiling these values for each well to determine a total well GFP signal. The %Activity was determined from the corrected fluorescence values. A titration of the known TGF-B inhibitor SB431542 was included to monitor plate performance, while unstimulated HEPG2 (-TGF-B) control wells were used to normalize %Activity of identified inhibitors; unstimulated wells corresponded to 100%Activity (full inhibition), while stimulated cell controls (+DMSO) were used to normalize 0%Activity (no inhibition).
Concentration-response curves were fitted to the signals arising from the resulting fluorescence. The concentration-effect curves were then classified based on curve quality (r2), response magnitude and degree of measured activity, and compounds were subsequently categorized based on their curve class.
Potency means the concentration at half of the fitted maximal effect.

Potency, active:
Cc1onc(-c2ccc(F)cc2F)c1C(=O)Nc1cccc(C(F)(F)F)c1 12.6 µM
Cc1oc2c(F)c(F)c(F)c(F)c2c1S(=O)(=O)Nc1cccc(C(F)(F)F)c1 7.08 µM
Cc1cccc(NC(=S)NCc2ccc3[nH]c4c(c3c2)CCCC4)c1 25.1 µM
CCOC(=O)c1c(S(=O)(=O)NCC(=O)Nc2ccc(Cl)c(C(F)(F)F)c2)c(C)n(C)c1C 11.2 µM
C[C@@]12C(=O)N(c3cccc(Br)c3)C(=O)N1[C@H](c1ccc(Cl)cc1)[C@@H]1C(=O)N(C3CCCCC3)C(=O)[C@@H]12 11.2 µM

Potency, inactive:
COc1ccc(C(C)(NC(C)=O)c2nc(-c3ccc(S(C)(=O)=O)cc3)cs2)cc1 (centres undefined)
O=C(CSc1ncc(-c2ccccc2)[nH]1)Nc1ccc(F)cc1F
Brc1nc2ncnc(NCc3ccco3)c2[nH]1
Cc1onc(C(=O)NN)c1C(=O)N1CCN(C(c2ccccc2)c2ccccc2)CC1
COc1ccc(OC)c(NC(=O)C2CCN(S(=O)(=O)c3ccc(C)cc3)CC2)c1
Cc1ccc(C=O)c([B-](F)(F)F)c1
Cc1cccc(N2CCN(C(=O)c3cnc(N4CCCC4)nc3C)CC2)c1C
Cc1cccc(CN2Cc3cccc4c3[C@H](C=CC4)CC2=S)c1
CCCCNC(=O)C1CCCN(c2nnc(C)c3c(C)n(-c4ccc(Cl)cc4)nc23)C1 (centres undefined)
Cc1ccn2c(-c3csc(Nc4ccc(C(=O)O)cc4)n3)c(C)nc2c1
Cc1ccc(Cl)cc1NC(=O)NC1COc2ccccc2C1 (centres undefined)
CCOc1c2ccc(C(=O)NCc3ccc4c(c3)OCO4)cc2nn1C
COc1ccc(CNc2nc(-c3ccc(Cl)cc3)nn2S(=O)(=O)c2ccc(C)cc2)cc1
COC(=O)c1c(NC(=O)CCCOc2ccccc2)sc2c1CCC(C)C2 (centres undefined)
COc1ccc(CNS(=O)(=O)c2ccc(-c3cnc(C4CC4)o3)cc2)cc1
CN(C)c1cccc2ccccc12
CCN(CC)c1ccc(/C=C/c2c(C)cnc3ccc(C)cc23)cc1
CCOC(=O)c1cc(-c2ccccc2)n(-c2cccc(C(=O)Nc3cc(OC)cc(OC)c3)c2)c1C
COc1cc(OC)c(NC(=O)N2CC3CCCN3c3ccccc32)cc1Cl (centres undefined)
CCOc1ccc(NC(=O)c2c(NC(=O)Cc3ccccc3)sc3c2CCCCC3)cc1
Cc1ccc(CNC(=O)C2(C(F)(F)F)C/C(=C\CCO)CCCO2)o1 (centres undefined)
Nc1ccc(/C=C/c2ccnc3ccccc23)c([N+](=O)[O-])c1
CN(C)C(CNC(=O)c1cc2ccccc2o1)c1ccccc1 (centres undefined)
COc1ccc(NC(=O)Cn2c(=O)n(CCC(C)C)c(=O)c3cccnc32)cc1Cl

Reference: PubChem BioAssay AID588855 (National Center for Advancing Translational Sciences (NCATS), 2011)
